Here are results for 92 compounds from PubChem BioAssay AID588591 (National Center for Advancing Translational Sciences (NCATS), 2011).

The whole screen tested about 390,000 compounds, of which about 4,700 (1.2%) were called active. Entries that show only a call come without a potency. Roughly 4% stayed inconclusive and do not appear here. Calls come from the whole dose curve; as a rule, active = well fitted inhibition curve with a large enough effect; inconclusive = small, poorly fitted or top-dose-only effect, or another doubt; inactive = no such curve, though single readings can be large or run the other way. Many of the other results were omitted from the sample, so actives are more common in it than they were.
Potency is the fitted concentration of half-maximal effect.

DNA polymerase eta (Homo sapiens), sequence (Q9Y253 whole entry, looked up): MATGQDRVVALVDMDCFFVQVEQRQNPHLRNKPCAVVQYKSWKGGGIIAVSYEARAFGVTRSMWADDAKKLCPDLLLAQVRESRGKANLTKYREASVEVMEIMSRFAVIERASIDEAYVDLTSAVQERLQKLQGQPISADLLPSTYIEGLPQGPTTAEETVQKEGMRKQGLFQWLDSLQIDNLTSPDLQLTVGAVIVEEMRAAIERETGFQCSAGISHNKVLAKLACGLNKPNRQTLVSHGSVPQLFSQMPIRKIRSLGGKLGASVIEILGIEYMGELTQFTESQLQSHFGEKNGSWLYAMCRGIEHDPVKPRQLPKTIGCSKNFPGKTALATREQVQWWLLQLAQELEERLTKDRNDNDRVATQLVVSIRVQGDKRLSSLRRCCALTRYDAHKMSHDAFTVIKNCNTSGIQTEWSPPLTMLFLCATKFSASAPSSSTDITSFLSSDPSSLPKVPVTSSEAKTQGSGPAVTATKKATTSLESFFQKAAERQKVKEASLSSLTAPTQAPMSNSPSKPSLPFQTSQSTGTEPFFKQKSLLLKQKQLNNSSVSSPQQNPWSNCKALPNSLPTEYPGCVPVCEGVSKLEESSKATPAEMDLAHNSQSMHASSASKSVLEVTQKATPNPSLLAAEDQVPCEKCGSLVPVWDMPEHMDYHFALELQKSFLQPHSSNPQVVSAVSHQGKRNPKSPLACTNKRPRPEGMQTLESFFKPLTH

The assay addresses DNA polymerase eta (Homo sapiens) (UniProt Q9Y253). Kind of assay: qHTS for Inhibitors of Polymerase Eta. To be noted: recombinant Pol eta, fluorescent DNA replication assay; series mostly up to 114 µM. A digest of the protocol: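 Fluorescent replication assay: 50 nM final substrate added after a 15 min room-temperature compound preincubation with 10 nM enzyme. Signal taken at 0 min and again at 10 min.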
In the case of `COc1cccc(NC(=O)CSC2=Nc3ccccc3C3=NC(CC(=O)NC4CCCCC4)C(=O)N23)c1` (configuration not stated), the Potency entry is “inactive”.
`Cc1ccc(Cc2c(C)nc3nc(SCC(=O)NCCN4CCOCC4)nn3c2C)cc1`: the Potency result was “inactive”.
Take `COC(=O)c1cc(S(=O)(=O)N2CCN(c3cc(Cl)ccc3C)CC2)c[nH]1`: the Potency result is “inactive”.
As to `CCOC(=O)C1C(=O)C=C(c2ccc(OC)cc2)CC1c1ccco1` (configuration not stated), the Potency result was “inactive”.
Then `O=C(/C=C/c1ccc([N+](=O)[O-])o1)NNC(=O)c1ccc(F)cc1`, with 79.4 µM (active); and `COC(=O)c1ccc(NC(=O)c2cccc3c2C(=O)N(C2CCCCC2)C3)cc1`, with “inactive”; and `COc1ccc(OCC(=O)Nc2nnc(-c3ccco3)s2)cc1`, with 56.2 µM (active).
Take `CCCS(=O)(=O)c1c(Nc2ccccc2C)sc(C(=O)c2ccccc2)c1N`: the Potency result was “inactive”.
As to `O=C(CSc1oc(-c2ccccc2)nc1S(=O)(=O)c1ccc(Br)cc1)NC1CCCCC1`, the Potency entry was “inactive”.
`COc1ccc(Cl)cc1NC(=O)CCC(=O)c1ccc(C)cc1`: the Potency entry is “inactive”.
Turning to `Cc1cc(C(C)(C)C)cc(S(=O)(=O)Nc2ccc(C(=O)O)cc2)c1C`, the Potency entry was “inactive”.
For the compound `Cc1ccnc(NC(=O)CCC(=O)N(CC(=O)NCCc2ccccc2)Cc2cccs2)c1`, the Potency entry is “inactive”.
Consider `O=c1nc2s/c(=C\c3ccco3)c(=O)n2nc1Cc1ccccc1`, for which the Potency was 17.8 µM (active).
Take `Cc1ccc(-c2cc(C(F)(F)F)n3ncc(C(=O)N4CCCCC4c4cccnc4)c3n2)cc1` (configuration not stated): the Potency result is “inactive”.
Take `Cc1ccccc1NC(=O)c1c(NC(=O)c2ccccc2F)sc2c1CCC(C)C2` (configuration not stated): the Potency entry was “inactive”.
For `Cc1ccc(F)cc1NC(=O)CCSc1nc(-c2ccco2)cc(C(F)(F)F)n1`, the Potency entry was “inactive”.
Then `Fc1ccc(C(Nc2ccc(Cl)c(C(F)(F)F)c2)c2nnc(-c3ccccc3)o2)cc1` (configuration not stated), with “inactive”.
Turning to `O=C(CCC(=O)N1CC2CCCN2c2ccccc21)NCc1ccccc1Cl` (configuration not stated), the Potency entry is “inactive”.
Turning to `Nc1ccc2nc3c(=O)[nH]c(=S)[nH]c3nc2c1`, the Potency was 1.12 µM (active).
`COc1ccc(NC(=O)C(=O)NCc2ccco2)cc1`: the Potency result was “inactive”.
With `Cc1ccc(C(=O)N/C(=C\c2ccco2)C(=O)N2CCSCC2)cc1C`, the Potency entry is “inactive”.
In the case of `Cc1nn(Cc2ccc(F)cc2)c(C)c1NC(=O)c1cc(CC(C)C)on1`, the Potency result was “inactive”.
For `COc1ccc(CCC(=O)NCc2ccc3c(c2)CCN3C(=O)c2ccc(F)cc2)cc1`, the Potency entry was “inactive”.
With `CCc1ccccc1NC(=O)c1sc2nc3c(cc2c1N)CN(Cc1ccccc1)CC3`, the Potency result is “inactive”.
With `Cc1ccsc1C(=O)NCCc1ccco1`, the Potency was 22.4 µM (active).
For the compound `CCC1=Nc2cc(C(=O)NCCCOC(C)C)ccc2Sc2ccc(C)cc21`, the Potency result is “inactive”.
In the case of `NC(=O)CCN1CCN(S(=O)(=O)/C=C/c2ccccc2)CC1` it was “inactive”.
Then `Cc1ccc2c(c1)c1c(c(=O)n(-c3ccccc3)c(=O)n1CC(=O)c1ccc(Cl)cc1)n2C`, with “inactive”; and `O=C(CS(=O)(=O)c1cccc2nsnc12)N1CCN(c2cccc(Cl)c2)CC1`, with “inactive”; and `COc1ccc(NC(=O)c2sc3nc[nH]c(=O)c3c2C)cc1`, with “inactive”.
As for `O=C(Nc1ccc(OC(F)(F)F)cc1)C1CCCN(S(=O)(=O)c2ccc(Br)s2)C1` (configuration not stated), the Potency entry was “inactive”.
In the case of `C#CCOCCOCCOCCNc1nc(N2CCN(C(=O)[C@H](CCC(=O)O)n3cc(C(N)CO)nn3)CC2)nc(N2CCN(C(=O)[C@H](Cc3ccc(O)cc3)n3cc(C(N)[C@H](C)CC)nn3)CC2)n1` (some centres not stated) it was “inactive”; in that of `CC(=O)c1cc(-c2ccccc2)[nH]c1N1CCCC1`, “inactive”.
`COC(=O)c1ccc2c(c1)N(CC(=O)Nc1ccc(C)c(C)c1)C(=O)c1ccccc1S2`: the Potency entry is “inactive”.
With `O=C(CN1c2ccccc2S(=O)(=O)c2ccccc21)Nc1cccc(C(F)(F)F)c1`, the Potency entry is “inactive”.
In the case of `O=C1OC(C(=O)Nc2cccc(Br)c2)Cc2ccccc21` (configuration not stated), the Potency result was “inactive”.
As to `CCC(=O)N1CCc2cc(S(=O)(=O)NC(Cc3ccccc3)C(=O)NCc3ccc(C)cc3)ccc21` (configuration not stated), the Potency entry is “inactive”.
For `COc1ccc(C2(Nc3cccc(F)c3)C(=O)c3ccccc3C2=O)cc1`, the Potency entry is “inactive”.
Consider `CCc1nc2cccnc2n1-c1ccc(CC(=O)Nc2c(C)cccc2C)cc1`, for which the Potency result is “inactive”.
Turning to `Cc1ccc(S(=O)(=O)/N=S(\C)C(C)C)cc1` (configuration not stated), the Potency entry was “inactive”.
In the case of `Cc1ccc(C(=O)Oc2coc(CSc3nnc(NC(=O)c4cccs4)s3)cc2=O)cc1C` it was 7.94 µM (active); in that of `CC(=O)c1ccc(NC(=O)COc2ccccc2-c2nc(-c3ccccc3)no2)cc1`, “inactive”.
In the case of `O=C(Nc1nnc(S(=O)(=O)N2CCOCC2)s1)c1cccc(Br)c1` it was “inactive”; in that of `O=C(CC1C(=O)N(c2ccccc2)C(=O)N1CCc1cccs1)Nc1ccc(F)cc1` (configuration not stated), “inactive”; in that of `Cc1cc(F)ccc1NC1(c2ccccc2)C(=O)c2ccccc2C1=O`, “inactive”.
As to `Cc1cccc(N2CCN(C(=O)CCSCc3ccccc3F)CC2)c1C`, the Potency result was “inactive”.
With `CCCc1nn2c(=O)cc(COC(=O)c3ccc(NC(=O)C(C)Oc4ccccc4)cc3)nc2s1` (configuration not stated), the Potency result was “inactive”.
With `COc1ccc(CNC(=O)c2ccc3c(c2)nc2n3CCOC2)c(OC)c1`, the Potency result was “inactive”.
Regarding `CN1CCOC1c1ccc(C2OCCN2C)cc1` (configuration not stated), the Potency is 20 µM (active).
For the compound `O=C(CCc1nc(CN2CCN(S(=O)(=O)c3ccc(Cl)cc3)CC2)no1)N1CCCCC1`, the Potency result is “inactive”.
Turning to `CCOC(=O)c1c(NC(=O)CSc2nnc(CN3CCOCC3)n2C)sc2c1CCCC2`, the Potency entry is “inactive”.
Turning to `COc1cc(NS(=O)(=O)c2ccc(N/C=C(\C=O)c3nc4cc(Cl)ccc4o3)cc2)nc(OC)n1`, the Potency is 31.6 µM (active).
Take `O=C(CC1CCCCC1)NCc1ccco1`: the Potency entry was “inactive”.
In the case of `O=C1c2cccc3cccc(c23)N1CN1CCN(c2ccccn2)CC1`, the Potency entry is “inactive”.
Take `O=C(CN1CCN(S(=O)(=O)/C=C/c2ccccc2)CC1)NC(=O)NCc1ccco1`: the Potency is 79.4 µM (active).
In the case of `COC(=O)c1ccc(NC(=O)c2cnn(-c3ccc(Cl)cc3)c2C2CCN(C(=O)OC(C)(C)C)CC2)cc1` it was “inactive”.
With `O=C(Cc1ccc(S(=O)(=O)N2CCCC2)s1)NC1CCCCCC1`, the Potency was 14.1 µM (active).
On to `O=C(O)CN1c2cccc3cccc(c23)S1(=O)=O`, for which the Potency is 28.2 µM (active).
For the compound `COc1ccccc1-n1c(C)nc2cc(C(=O)NCc3ccc4c(c3)OCO4)ccc21`, the Potency result was “inactive”.
`N#Cc1c(N2CCCCC2)nc(N)c2c(N)nc(SCC(=O)O)cc12`: the Potency is 22.4 µM (active).
On to `COc1cccc(NC(=O)C(=O)NCC(c2ccc3c(c2)OCO3)N2CCN(C)CC2)c1` (configuration not stated), for which the Potency result was “inactive”.
For the compound `CCCN(CCC)CCCNC(=O)Cn1cc2c(n1)-c1c(oc(C(=O)N3CCCC3)c1C)CC2`, the Potency entry is “inactive”.
`CCc1ccc(CNCc2c(C(=O)O)n(Cc3ccc(F)cc3Cl)c3cc(OC)ccc23)cc1`: the Potency result is “inactive”.
On to `O=C(COc1ccc(Cl)cc1)N(Cc1ccco1)Cc1ccco1`, for which the Potency result was “inactive”.
Turning to `CCOc1ccc(NC(=O)C(=O)NCCc2csc3nc(-c4ccccc4F)nn23)cc1`, the Potency entry was “inactive”.
With `CC(NC(=O)CCc1cn(Cc2ccccc2Cl)c2ccccc12)c1ccccc1` (configuration not stated), the Potency entry was “inactive”.
In the case of `CCSC1=C(C#N)C(=O)n2c1cc1c2CCCC1` it was 12.6 µM (active); in that of `O=Cc1ccc(OCc2cn3ccccc3n2)cc1`, “inactive”; in that of `CC1CCN(c2ccc(C(=O)NCc3ccc4c(c3)OCO4)cc2[N+](=O)[O-])CC1`, “inactive”.
For the compound `Cc1cc(C)n2nc(SCC(=O)NC(=O)NCc3ccco3)nc2n1`, the Potency result was “inactive”.
Take `Cc1c(OC(C)C(=O)N[C@@H](Cc2ccccc2)C(=O)O)ccc2c3c(c(=O)oc12)CCCC3` (some centres not stated): the Potency result was “inactive”.
For the compound `CCOC(=O)C1CCN(C(=O)CSc2c3c(nc4ccc(Cl)cc24)CCCC3)CC1`, the Potency entry is “inactive”.
In the case of `Cc1ccc(-n2nc(C)c3c(C)cc(=O)n(CC(=O)Nc4ccc(C(C)C)cc4)c32)cc1`, the Potency entry is “inactive”.
On to `O=C1C(Cl)=C(Oc2ccccc2)C(=O)c2ccccc21`, for which the Potency is 7.94 µM (active).
As for `Cc1cc(C)c2nc(-c3ccco3)cc(C(=O)O)c2c1`, the Potency was 22.4 µM (active).
With `Cc1ccc2nc(CNC(=O)c3ccccc3)[nH]c2c1`, the Potency result is “inactive”.
In the case of `C#Cc1ccc([C@@H]2C=C(C(=O)O)O[C@H](OCCCCO)C2)cc1` it was 20 µM (active); in that of `COc1ccc(N(CC(=O)NCCc2ccc(Cl)cc2)S(=O)(=O)c2c(C)nn(C)c2C)cc1`, “inactive”.
With `CCOC(=O)C1CCN(c2nc3c(S(=O)(=O)c4ccc(CC)cc4)nnn3c3ccc(Cl)cc23)CC1`, the Potency entry was “inactive”.
As for `Cc1oc2c(C)c3oc(=O)c(CC(=O)N[C@@H](CC(C)C)C(=O)N[C@@H](Cc4ccccc4)C(=O)O)c(C)c3cc2c1C`, the Potency is 20 µM (active).
Regarding `Oc1c(C(c2ccccc2Cl)N2CCOCC2)sc2nc(-c3ccco3)nn12` (configuration not stated), the Potency entry was “inactive”.
Consider `CCCCN(CCCNC(=O)c1cc(Nc2ccccc2OC)nc2ccccc12)c1ccccc1`, for which the Potency entry was “inactive”.
Regarding `CCCn1c(=O)c2[nH]c(-c3ccc(OCC(=O)NCCN)cc3)nc2n(CCC)c1=O`, the Potency result is “inactive”.
For the compound `O=S(=O)(NCCS(=O)(=O)N1CCN(c2ccccc2)CC1)c1ccc(Cl)cc1`, the Potency result is “inactive”.
Regarding `CCCN1C(=O)C(O)(CC(=O)c2ccc(CC)cc2)c2cc(Br)ccc21` (configuration not stated), the Potency result is “inactive”.
Then `COc1cccc(C(=O)Nc2ccc(-c3cc(C(F)(F)F)nn3-c3ccccc3)cc2)c1`, with “inactive”; and `O=C(O)/C(=C/c1c(C(=O)O)[nH]c2cc(Cl)cc(Cl)c12)c1ccccc1`, with “inactive”; and `CC1(OC(=O)C2CCCC2)C(=O)C=C2C=C(c3ccc(C#N)cc3)OC=C2C1=O` (configuration not stated), with 20 µM (active).
With `Cc1ccccc1NC(=O)Cn1c(=O)n(CC2CCC(C(=O)NCCc3ccccc3)CC2)c(=O)c2ccccc21` (configuration not stated), the Potency result was “inactive”.
As to `COC(=O)c1c(NC(=O)c2ccc(Cl)c(Cl)c2)sc2c1CCCC2`, the Potency entry is “inactive”.
As to `CCOc1cccc2c1N[C@@H](c1ccc(C(=O)O)cc1)[C@H]1CC=C[C@@H]21`, the Potency is 8.91 µM (active).
Then `COc1cccc2c1cc1c(=O)n(CC(=O)N3CCN(c4cccc(Cl)c4)CC3)nc(C)n12`, with “inactive”.
